Test results taken from the supplement of paper PMC12636033.
± gives the standard deviation of the averaged measurements. Whole data set: some 33,000 sequences, median “E-score (rank enrichment, -0.5 to 0.5)” near -0.0075, cut for the highest 2% near 0.23. Only a selection was taken, and the highest values are over-represented in it overall.

System: WT Max(13-93) synthetic (M65Nle)
Test: PBM 8-mer E-score (E-score (rank enrichment, -0.5 to 0.5)); higher = stronger preferential binding
Experimental: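 Protein binding microarray (universal PBM chip covering all 10-mers in fixed probe flanks) with chemically synthesized human Max(13-93) bHLH-LZ analogs (not full-length Max) bearing noncanonical residues (hArg, Tha, Aib, Nle at 65) and aromatic Cys staples. Read-out per 8-mer (and its reverse complement): E-score (rank-based enrichment, -0.5 to 0.5) and Z-score of median probe intensity.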

Row | Sequence | PBM 8-mer E-score
1 | AAAAACAC | 0.251 ± 0.05
2 | ACACGTGC | 0.4859 ± 0.0013
3 | CCTGTGCG | -0.0525 ± 0.063
4 | CTGTCATA | 0.113 ± 0.023
5 | AATCGCCG | -0.197 ± 0.032
6 | TAGGCCAA | -0.0597 ± 0.035
7 | CTATCATA | 0.1619 ± 0.00089
8 | CCCTCCCA | 0.262 ± 0.0086
9 | TAACGTGA | 0.125 ± 0.039
10 | CCCGGAGC | -0.218 ± 0.06
11 | CCTTCTTA | 0.0525 ± 0.12
12 | ACGTGAAA | 0.279 ± 0.041
13 | CACCACCA | -0.0146 ± 0.046
14 | AGGTGGAT | 0.0366 ± 0.1
15 | AAGACACG | 0.246 ± 0.021
16 | CACTCCAA | -0.103 ± 0.025
17 | ATTAATTA | 0.235 ± 0.13
18 | GCGTGGTA | 0.215 ± 0.12
19 | CTTGGGAC | -0.183 ± 0.081
20 | ACAGCAGT | -0.155 ± 0.016
21 | CAGACATC | -0.0722 ± 0.089
22 | AAACGTGT | 0.166 ± 0.05
23 | GCACGTGC | 0.489 ± 0.0044
24 | GCGTGACC | 0.075 ± 0.14
25 | ACTTGGGG | 0.0672 ± 0.1

Row | Sequence | PBM 8-mer E-score
26 | AATAATGG | 0.044 ± 0.046
27 | CTCAACAC | 0.202 ± 0.084
28 | CCTAAGCG | -0.0916 ± 0.0045
29 | GTTACATA | 0.113 ± 0.0025
30 | CATTCCGG | -0.206 ± 0.049
31 | ATGCTTTC | 0.174 ± 0.051
32 | ACACGCGT | 0.325 ± 0.013
33 | AGTATACA | 0.155 ± 0.15
34 | AATACAAT | 0.0116 ± 0.074
35 | AGAAAAGC | 0.121 ± 0.075
36 | AAAACCTA | 0.259 ± 0.038
37 | CACATGGC | 0.343 ± 0.039
38 | ATCAACAA | 0.15 ± 0.12
39 | ATAACGTC | 0.136 ± 0.042
40 | AGATCTAG | -0.118 ± 0.06
41 | ACAACCCC | 0.257 ± 0.052
42 | CGCCCGGA | -0.201 ± 0.068
43 | CATGGAAG | 0.251 ± 0.028
44 | CACGAGGA | 0.217 ± 0.02
45 | GAAGTTCC | -0.122 ± 0.051
46 | CGAGGAAA | 0.0336 ± 0.072
47 | CTGTTTAC | 0.0925 ± 0.099
48 | AGGGAATC | -0.0163 ± 0.031
49 | CCCATGTA | 0.0146 ± 0.049
50 | TTAGCGAA | -0.0471 ± 0.069

Row | Sequence | PBM 8-mer E-score
51 | AACGAAGC | -0.00685 ± 0.13
52 | ATGTTTGG | 0.147 ± 0.042
53 | GTATAAAA | 0.2289 ± 0.0018
54 | CTATGTCA | 0.0959 ± 0.026
55 | GCCCACCC | 0.206 ± 0.017
56 | GATTAATA | 0.266 ± 0.022
57 | AACGAGAA | 0.242 ± 0.073
58 | GATGTGAC | -0.231 ± 0.026
59 | ACAATGAT | 0.241 ± 0.024
60 | AGATGGCC | -0.092 ± 0.12
61 | AAATCGCT | -0.0979 ± 0.047
62 | AATGTGTG | 0.267 ± 0.05
63 | GCGATGTA | -0.0179 ± 0.03
64 | CCACATGC | 0.327 ± 0.06
65 | CAATCACC | 0.0883 ± 0.0053
66 | GGTTAGGA | 0.0556 ± 0.043
67 | CTCAAAGC | -0.0195 ± 0.016
68 | ATGTGAGA | 0.231 ± 0.13
69 | GTATCGAA | -0.0312 ± 0.052
70 | AGTGACCA | -0.0103 ± 0.17
71 | CCAATTCA | 0.237 ± 0.0091
72 | ATGCAACA | 0.229 ± 0.099
73 | CTGCATGA | -0.175 ± 0.057
74 | CAGCATGC | 0.237 ± 0.04
75 | ACATTTTA | 0.297 ± 0.048

Row | Sequence | PBM 8-mer E-score
76 | AGCGATAA | -0.115 ± 0.023
77 | CGTAAAAA | 0.107 ± 0.012
78 | AGTCACAG | -0.117 ± 0.061
79 | CATGGGGG | 0.0813 ± 0.1
80 | AGCCACAT | 0.0887 ± 0.052
81 | AGGCCAAA | -0.0704 ± 0.025
82 | ATCACATA | 0.175 ± 0.13
83 | GATTATTA | 0.146 ± 0.14
84 | CGCACTGA | -0.179 ± 0.032
85 | AAACGCAG | -0.069 ± 0.017
86 | CTGTTAAC | -0.00712 ± 0.14
87 | ATGATCGC | -5e-06 ± 0.043
88 | CGTTTTGA | -0.0368 ± 0.12
89 | CTATCTCC | -0.00138 ± 0.076
90 | CCGTGAAA | -0.0191 ± 0.012
91 | CATGCACA | 0.353 ± 0.0061
92 | CATGTGAC | 0.3772 ± 0.0032
93 | ATCAGGTG | 0.0403 ± 0.029
94 | GAAAACTC | -0.0313 ± 0.025
95 | CTTTCGTC | 0.0247 ± 0.074
96 | AAGCGCGC | 0.0137 ± 0.0014
97 | CCGTGCAA | -0.0752 ± 0.025
98 | CCTCACAC | -0.0382 ± 0.027
99 | TAATCGAA | 0.0693 ± 0.0042
100 | AAAATTCG | 0.181 ± 0.015

Row | Sequence | PBM 8-mer E-score
101 | ATGAAAAA | 0.158 ± 0.13
102 | GAGAGGTA | -0.0899 ± 0.13
103 | CAGGATTC | -0.0901 ± 0.04
104 | ATTAATAG | 0.263 ± 0.1
105 | CTATATAA | 0.0196 ± 0.063
106 | AAGCACGT | 0.367 ± 0.028
107 | AATGGCAT | 0.16 ± 0.14
108 | ATTTTCTA | 0.24 ± 0.019
109 | ACCAGACA | -0.0218 ± 0.036
110 | GCTATATA | 0.146 ± 0.04
111 | GAATAAAA | 0.184 ± 0.097
112 | CCTTTTCA | 0.245 ± 0.15
113 | CATCATAA | 0.168 ± 0.045
114 | AATGAATG | 0.2671 ± 0.0011
115 | ATTTTGCC | -0.00751 ± 0.0085
116 | ACATACAG | 0.219 ± 0.059
117 | CTGCCCCC | -0.128 ± 0.089
118 | ACATGTGA | 0.389 ± 0.00049
119 | CGCAAGCA | 0.1148 ± 0.001
120 | GAAATACA | -0.0415 ± 0.044
121 | CACTTAGG | -0.0583 ± 0.16
122 | GCGTGTCA | 0.223 ± 0.019
123 | AGGACAAT | 0.183 ± 0.045
124 | CCTAGAAC | -0.0877 ± 0.0018
125 | CATACATG | 0.245 ± 0.026

Row | Sequence | PBM 8-mer E-score
126 | GACGAATA | 0.17 ± 0.011
127 | ACGTAACC | 0.109 ± 0.1
128 | ATGTTCAC | -0.109 ± 0.027
129 | GACCCTGA | -0.121 ± 0.035
130 | AACATAGT | 0.0321 ± 0.091
131 | ACGTGCTG | 0.212 ± 0.025
132 | GCTACTTA | 0.0733 ± 0.061
133 | AATGGAAG | 0.0617 ± 0.11
134 | ATAATACC | 0.203 ± 0.026
135 | GATGAATA | 0.272 ± 0.022
136 | CCCTAAGC | -0.152 ± 0.068
137 | CACATGCG | 0.29 ± 0.047
138 | ATGAATGG | 0.311 ± 0.023
139 | AATATGTC | 0.0761 ± 0.1
140 | AATGAATT | 0.128 ± 0.086
141 | ATGTAACG | 0.0739 ± 0.012
142 | GTAGTACA | 0.0953 ± 0.0039
143 | AATATAAT | 0.156 ± 0.023
144 | TGACGCCA | -0.0607 ± 0.033
145 | ATTACCCA | 0.146 ± 0.11
146 | CGTTATAA | 0.0918 ± 0.12
147 | CACGCATG | 0.184 ± 0.066
148 | CTGGTCCA | -0.128 ± 0.094
149 | CATGCTCG | 0.188 ± 0.038
150 | CGAATCTA | -0.0418 ± 0.067

Row | Sequence | PBM 8-mer E-score
151 | CAATGGAG | 0.0245 ± 0.12
152 | AGTCACAT | 0.251 ± 0.0014
153 | ACGCCAGT | -0.159 ± 0.098
154 | CGTACACA | 0.15 ± 0.012
155 | GTGATAAA | 0.143 ± 0.05
156 | GCCGATAA | 0.032 ± 0.051
157 | AATGCATG | 0.257 ± 0.054
158 | GTATTAGA | 0.223 ± 0.014
159 | CCACGTCC | -0.0561 ± 0.11
160 | TACATGAA | 0.11 ± 0.053
161 | CTCGTGCA | 0.134 ± 0.097
162 | AACGATCC | -0.124 ± 0.023
163 | GCTTTTCA | 0.0385 ± 0.086
164 | AAGCTCAT | -0.131 ± 0.098
165 | CAGCATAC | 0.0204 ± 0.073
166 | ATATGATG | 0.19 ± 0.03
167 | CAGCGCCA | -0.237 ± 0.0045
168 | ATGTCCAC | 0.113 ± 0.011
169 | AGCACGCG | 0.258 ± 0.035
170 | CATATTAA | 0.306 ± 0.014
171 | AACATGGC | 0.118 ± 0.02
172 | ACCCCGTG | 0.0605 ± 0.035
